Source: PubChem
This is a sample that favours compounds with a hit; in the whole collection about 7.5% have one here.
Luc counter: Counterscreen for Luciferase (Kinase-Glo TM) Inhibition. hit rate 0.28% among 200,000. Luciferin 4-monooxygenase (Photuris pensylvanica), Q27757. Kinase-Glo luciferase, ATP luminescence, 8 min. Potency, µM (top dose mostly 38.3 µM), without a hit: at the highest dose activity change, negative = inhibition, hits mostly inhibitors; note: % is set by controls: 0 for no effect and ±100 for the full control effect; nearly all actives have a fitted effect of over 60% in size
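Luminescence was the read-out, taken after 8-minute incubation at ambient temperature. Luciferase turned over luciferin with 10 uM ATP in imidazole pH 7.2 buffer containing KCl, MgCl2, Tween 20 and BSA.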
FLuc counter: qHTS profiling assay for firefly luciferase inhibitor/activator using purifed enzyme and Km concentrations of substrates (counterscreen for miR-21 project); Luciferin 4-monooxygenase (Photinus pyralis), P08659; purified FLuc, Km substrates, luminescence inhibition; Potency, µM (highest dose often 57.5 µM), for the others: at the highest dose activity change, negative = inhibition, most hits filed as inhibitors; hit rate 6.9% among 360,000; AID 588342, 2011;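 note: plate controls were vehicle for no effect and reference inhibitor for full effect; nearly all actives have a fitted effect of over 55% in size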
Target sequence (P08659 whole entry, looked up): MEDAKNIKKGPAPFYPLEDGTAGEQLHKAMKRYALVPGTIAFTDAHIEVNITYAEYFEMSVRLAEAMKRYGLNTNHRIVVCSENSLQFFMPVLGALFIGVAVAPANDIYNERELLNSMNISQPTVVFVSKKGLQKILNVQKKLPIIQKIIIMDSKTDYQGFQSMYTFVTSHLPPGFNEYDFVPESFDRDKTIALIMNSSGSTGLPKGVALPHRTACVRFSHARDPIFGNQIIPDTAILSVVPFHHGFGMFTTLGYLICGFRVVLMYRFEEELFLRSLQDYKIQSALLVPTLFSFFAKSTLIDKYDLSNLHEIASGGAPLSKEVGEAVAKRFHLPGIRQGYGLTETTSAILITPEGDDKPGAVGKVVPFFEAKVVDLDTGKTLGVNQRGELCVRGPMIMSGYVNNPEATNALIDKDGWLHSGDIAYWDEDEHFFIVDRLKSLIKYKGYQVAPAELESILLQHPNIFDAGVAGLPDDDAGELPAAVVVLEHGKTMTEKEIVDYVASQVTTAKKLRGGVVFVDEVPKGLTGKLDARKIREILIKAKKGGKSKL
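Purified P. pyralis luciferase, 10 nM final, with Km-level 10 uM D-luciferin and 10 uM ATP in 50 mM Tris acetate pH 7.5, 10 mM Mg acetate, 0.01% Tween-20, 0.05% BSA; 6-point qHTS titration about 60 µM downward; luminescence read.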
NPC1 prom act: qHTS Assay for NPC1 Promoter Activators; Huh7 NPC1 promoter luciferase reporter, 24 h; Potency, µM (titrated, usually from 9.22 µM), inactives show top-dose activation, usual class: activators; hit rate 2.4% among 320,000; note: % of control where 0% means no effect; nearly all actives have a fitted effect of over 60% in size
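Quantitative HTS used a cell-based reporter: Huh7 cells stably bearing the NPC1 promoter upstream of luciferase were treated with compounds for 24 h, and promoter activation was read as luminescence.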
Rab9 prom act: qHTS Assay for Rab9 Promoter Activators | Huh7 Rab9 promoter-luciferase reporter, luminescence, 24 h | hit rate 2.8% among 320,000 | Potency, µM (titrated, usually from 9.22 µM), for inactives: at the top dose activation, negative = inhibition, most hits filed as activators; note: % of control where 0% means no effect; nearly all actives have a fitted effect of over 60% in size
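Huh7 cells stably carrying a Rab9 promoter-luciferase reporter, 1500 cells per well in OP-MEM I with 10% FBS, treated with compound 24 hours at 37C. Luciferase activity read by luminescence after 10 minutes with Amplite reagent.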
ELG1 genotox: qHTS screen for small molecules that induce genotoxicity in human embryonic kidney (HEK293T) cells expressing luciferase-tagged ELG1 | HEK293T ELG1-luciferase reporter, luminescence, 16 h | hit rate 1.3% among 330,000 | Potency, µM (top dose mostly 46 µM), without a hit: at the top dose activity change, positive = activation, hits mostly activators; note: % of control where 0% means no effect; nearly all actives have a fitted effect of over 60% in size
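Cells (2,000/well) expressing the ELG1-luciferase fusion are dosed by pin tool and kept 16 hr at 37 °C, 5% CO2. Signal comes from ONE-Glo luciferase reagent after 30 min at room temperature.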
SMN2 splice up: qHTS Assay for Enhancers of SMN2 Splice Variant Expression; HEK293 SMN2-luciferase splicing reporter, luminescence, 30-36 h; Potency, µM (highest dose often 46.1 µM), for the others: at the top dose activity change, positive = activation, actives largely listed as activators; hit rate 2.8% among 210,000; note: % of control where 0% means no effect; nearly all actives have a fitted effect of over 55% in size
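HEK293 cells carry an SMN2 […]–luciferase reporter in which exon 7 inclusion puts luciferase in frame. Cells were plated 10-12 h before compound addition, then incubated 30-36 h at 37C. ONE-Glo luminescence was read; sodium butyrate at 4.5 mM final served as control.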
* hit, by the source's call; [ ] = dose if it differs, or a comment. Calls come from the whole dose curve; as a rule, active = well fitted curve in the direction sought with a large enough effect; inconclusive = small, poorly fitted or top-dose-only effect, or another doubt; inactive = no such curve, though single readings can be large; an effect the other way counts as inactive or inconclusive. Potency is the fitted concentration of half-maximal effect.

How did COc1ccccc1/C=N/NC(=Nc1ccc(C)cc1)c1nc2ccccc2s1 do in these assays?
Luc counter: -8%; FLuc counter: 17µM*; NPC1 prom act: 6%; Rab9 prom act: 16%; ELG1 genotox: inconclusive; SMN2 splice up: -27%

Results for Fc1cccc(CSc2nc3ncccc3[nH]2)c1 ?
Luc counter: -10%; FLuc counter: inconclusive; NPC1 prom act: 24%; Rab9 prom act: inconclusive; ELG1 genotox: -1%; SMN2 splice up: 16%

What do the screens show for `c1cnc(SCCCOc2ccc3ccccc3c2)nc1`?
Luc counter: -3%; FLuc counter: 17µM*; NPC1 prom act: inconclusive; Rab9 prom act: inconclusive; ELG1 genotox: 21µM*; SMN2 splice up: 16%

Results for Cc1ccc2cc(CCNC(=O)c3ccco3)c(=O)[nH]c2c1 ?
Luc counter: 3%; FLuc counter: 19µM*; NPC1 prom act: inconclusive; Rab9 prom act: 2.5µM*; ELG1 genotox: 18%; SMN2 splice up: 10µM*

What do the screens show for `Cc1cccc(-c2noc(-c3ccno3)n2)c1`?
FLuc counter: 21µM*; NPC1 prom act: 29%; Rab9 prom act: inconclusive; ELG1 genotox: inconclusive

Results for CCc1ccc2c(c1)c(=O)c(C(=O)c1ccc(C)cc1)cn2CC(=O)Nc1ccc2c(c1)OCCO2 ?
FLuc counter: 0%; SMN2 splice up: 10%

Results for CC1(C)CC(=O)c2sc(NC(=O)c3ccco3)nc2C1 ?
Luc counter: -14%; FLuc counter: 6µM*; NPC1 prom act: inconclusive; Rab9 prom act: 28%; ELG1 genotox: 21µM*; SMN2 splice up: inconclusive

What do the screens show for `Cc1ccc(/C=C2/Sc3ccc(C(=O)N4CCN(C)CC4)cc3NC2=O)cc1`?
FLuc counter: 15µM*; NPC1 prom act: -1%; Rab9 prom act: 0%; ELG1 genotox: 2%

Results for CCOCCCNC(=O)CCN1C(=O)c2ccccc2Sc2ncccc21 ?
FLuc counter: 3%; NPC1 prom act: -5%; Rab9 prom act: -3%; ELG1 genotox: 1%

Results for O=C1c2ccccc2-c2ccc(C(=O)N3CCCCC3)cc21 ?
Luc counter: 0%; FLuc counter: 27µM*; NPC1 prom act: inconclusive; Rab9 prom act: inconclusive; ELG1 genotox: inconclusive; SMN2 splice up: 12%

What do the screens show for `O=C(Cc1cccs1)Nc1nc2ccccc2s1`?
Luc counter: -8%; FLuc counter: 15µM*; NPC1 prom act: inconclusive; Rab9 prom act: 3.2µM*; ELG1 genotox: 8%; SMN2 splice up: 17%

What do the screens show for `CC1(NC(=O)NCCCCCCNC(=O)NC2(C)CCS(=O)(=O)C2)CCS(=O)(=O)C1` (stereo not drawn)?
FLuc counter: 0%; NPC1 prom act: 2%; Rab9 prom act: -1%; ELG1 genotox: 3%

Results for COc1ccc(C(=O)Oc2ccc3ccc(=O)oc3c2)cc1 ?
FLuc counter: 2.7µM*; NPC1 prom act: -2%; Rab9 prom act: 0%; ELG1 genotox: -4%

Results for Cc1cc(Br)ccc1NC(=O)CNC(=O)CNc1cccc([N+](=O)[O-])c1 ?
FLuc counter: -2%; NPC1 prom act: -3%; Rab9 prom act: 3%; ELG1 genotox: 0%

Results for Cc1cccc(N(C)S(=O)(=O)c2nnc(NC(=O)c3ccco3)s2)c1 ?
FLuc counter: 0%; NPC1 prom act: -1%; Rab9 prom act: 0%; ELG1 genotox: 4%

How did O=c1cc(-c2ccsc2)oc2cc(-c3ccc4c(c3)OCO4)ccc12 do in these assays?
ELG1 genotox: 1%

What do the screens show for `COc1ccc(-c2csc(NC(=O)CSc3nc(C)nc4sc(C(=O)O)c(C)c34)n2)cc1`?
FLuc counter: 27µM*; NPC1 prom act: -2%; Rab9 prom act: -3%; ELG1 genotox: 1%

Results for Cc1ccc(S(=O)(=O)N2CCCC2)cc1C(=O)NCCN1CCOCC1 ?
FLuc counter: inconclusive; NPC1 prom act: 18%; Rab9 prom act: 20%; ELG1 genotox: inconclusive

Results for COc1cccc(C(=O)NCC(c2ccc(N(C)C)cc2)N2CCc3ccccc32)c1 (stereo not drawn) ?
FLuc counter: -3%

Results for COc1ccc(C(=O)/C=C/c2ccc(O)cc2)cc1 ?
FLuc counter: 8.5µM*; NPC1 prom act: -3%; Rab9 prom act: 3%; ELG1 genotox: 7%

Results for Cc1ccc(Nc2nc(N)c([N+](=O)[O-])c(NCCO)n2)cc1C ?
FLuc counter: 15µM*; NPC1 prom act: 20%; Rab9 prom act: 10%; ELG1 genotox: 18%

What do the screens show for `O=C(NC(=S)Nc1ccc2c(c1)OCCO2)c1cccc2ccccc12`?
Luc counter: -1%; FLuc counter: 15µM*; NPC1 prom act: 12%; Rab9 prom act: 22%; ELG1 genotox: 16%; SMN2 splice up: inconclusive

Results for CN(Cc1ccccc1)C(C(=O)NC1CCCCC1)c1ccc(Cl)cc1 (stereo not drawn) ?
FLuc counter: -6%; SMN2 splice up: -6%

How did CC(=O)Nc1cccc(-c2csc(N)n2)c1 do in these assays?
Luc counter: 6%; FLuc counter: -18%; NPC1 prom act: 4%; Rab9 prom act: 0%; ELG1 genotox: 4%; SMN2 splice up: -8%

What do the screens show for `Cn1cc(/C=C(\C#N)C(=O)Nc2ccccc2O)c2ccccc21`?
FLuc counter: inconclusive; NPC1 prom act: 27%; Rab9 prom act: inconclusive; ELG1 genotox: -11%

How did O=C(N/N=C/c1ccc2c(c1)OCO2)c1ccc(NS(=O)(=O)c2cccs2)cc1 do in these assays?
Luc counter: -1%; FLuc counter: 9.5µM*; NPC1 prom act: 9%; Rab9 prom act: 18%; ELG1 genotox: 4%; SMN2 splice up: 13%

What do the screens show for `CCOC(=O)CSc1nnc(NC(=O)c2ccc3c(c2)OCO3)s1`?
FLuc counter: 1.1µM*; NPC1 prom act: -6%; Rab9 prom act: 10%; ELG1 genotox: 19%

Results for Cc1cccc(C(=O)Nc2ccc(O)cc2)c1 ?
Luc counter: -12%; FLuc counter: inconclusive; NPC1 prom act: inconclusive; Rab9 prom act: inconclusive; ELG1 genotox: 27%; SMN2 splice up: 27%
